Source: PubChem (National Center for Advancing Translational Sciences (NCATS))
GCN5L2 inh: qHTS Assay for Inhibitors of GCN5L2; Histone acetyltransferase KAT2A (Homo sapiens), Q92830; GCN5L2 HAT assay, ThioGlo1 CoA-SH fluorescence; Potency, µM (doses to about 58.9 µM), actives largely listed as inhibitors; hit rate 0.21% among 390,000; AID 504327, 2011
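GCN5L2 (20nM final) in 50mM HEPES, 0.1mM EDTA pH 7.5, 0.01% Tween-20 was preincubated 15 min at room temperature with compound, then given ThioGlo1 (50uM), H3(1-25) peptide (75uM) and acetyl-CoA (70uM); CoA-thiol fluorescence (Ex340/Em540) was read at 0 and 20 min.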
Mito fusion yeast: qHTS Assay for Small Molecule Inhibitors of Mitochondrial Division or Activators of Mitochondrial Fusion; S. cerevisiae fusion-defective mutant growth rescue, CellTiterGlo 48 h; Potency, µM (doses to about 46.1 µM), hits mostly activators; hit rate 0.23% among 320,000; note: nearly all actives have a fitted effect of over 45% in size
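Compounds are tested for their ability to restore growth of mitochondrial fusion-defective yeast strains at non-permissive 37C in YPEG medium over 48 hours. Viability is quantified by luciferase luminescence.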
VDR inhibitor: Inhibitors of the vitamin D receptor (VDR): qHTS; Vitamin D3 receptor (Homo sapiens), P11473; hit rate 0.93% among 400,000; Potency, µM, hits mostly inhibitors; VDR-SRC2-3 peptide fluorescence polarization, 2 h; AID 504847, 2011
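VDR–SRC2-3 interaction, FP format. Cmpds 23 nl via pintool, brief spin, 2 h ambient incubation.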
PKM2 act: qHTS Assay for Activators of Human Muscle isoform 2 Pyruvate Kinase. hit rate 0.34% among 260,000. Pyruvate kinase PKM (Homo sapiens), P14618. purified PKM2, Kinase-Glo ATP luminescence, activation; response scale: 0% is enzyme alone, no compound. Potency, µM (highest dose often 57.5 µM), usual class: activators; note: nearly all actives have a fitted effect of over 55% in size
Target sequence (P14618 whole entry, looked up, canonical isoform): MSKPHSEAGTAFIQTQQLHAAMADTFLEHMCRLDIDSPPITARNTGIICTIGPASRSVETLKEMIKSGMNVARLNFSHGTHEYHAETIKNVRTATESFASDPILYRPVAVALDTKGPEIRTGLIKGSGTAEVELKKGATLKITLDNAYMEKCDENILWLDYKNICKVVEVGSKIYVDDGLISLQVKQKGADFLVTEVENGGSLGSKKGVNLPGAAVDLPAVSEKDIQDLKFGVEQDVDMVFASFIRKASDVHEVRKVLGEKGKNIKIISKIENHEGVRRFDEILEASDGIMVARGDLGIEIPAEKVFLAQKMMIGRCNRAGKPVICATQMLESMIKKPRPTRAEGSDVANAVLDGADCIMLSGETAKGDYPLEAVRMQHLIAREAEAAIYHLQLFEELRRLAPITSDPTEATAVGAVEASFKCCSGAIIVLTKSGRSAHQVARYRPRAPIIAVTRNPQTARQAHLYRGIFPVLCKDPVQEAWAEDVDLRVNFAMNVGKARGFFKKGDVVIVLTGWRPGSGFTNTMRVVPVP
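Purified hPK-M2 (>95%) run at intermediate activity with 0.1 mM ADP and 0.5 mM PEP in 50 mM imidazole pH 7.2, KCl, MgCl2; 1 h room temperature. ATP formed read by Kinase-Glo luminescence; normalized to uninhibited and no-enzyme controls.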
GLS inhibitor: qHTS for Inhibitors of Glutaminase (GLS) | Glutaminase kidney isoform, mitochondrial (Homo sapiens), O94925 | GLS enzymatic activity, qHTS titration | Potency, µM (highest dose often 45.5 µM), actives largely listed as inhibitors | hit rate 0.21% among 410,000 | AID 624170, 2012
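Human kidney-isoform GLS in 45 mM KH2PO4 pH 8.2, 0.02% Tween-20, with compound, started with 1mM L-Glutamine (added stock). Glutamate oxidase/HRP/Amplex red coupled fluorescence read at start and after 30 min at RT.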
PLK1 PBD block: qHTS for Inhibitors of PLK1-PDB (polo-like kinase 1 - polo-box domain): Primary Screen; hit rate 2.8% among 360,000; Potency, µM, usual class: inhibitors; Plk1 PBD binding of FITC phosphopeptide, fluorescence polarization; AID 720504, 2013; note: series mostly up to about 57 µM; nearly all actives have a fitted effect of over 65% in size
Numbers stand for hits; i = inactive; ? = inconclusive; nt = no result given; [ ] = dose if it differs, or a comment. Most compounds without a hit are left out; they make up all but 3.4% or so of the library. Calls come from the whole dose curve; as a rule, active = well fitted curve in the direction sought with a large enough effect; inconclusive = small, poorly fitted or top-dose-only effect, or another doubt; inactive = no such curve, though single readings can be large; an effect the other way counts as inactive or inconclusive.

SMILES	GCN5L2 inh	Mito fusion yeast	VDR inhibitor	PKM2 act	GLS inhibitor	PLK1 PBD block
CC(C)C[C@H]1CN(CCCC[C@H]2CNC(=O)C(=O)N2CCc2ccccc2)C(=O)C(=O)N1Cc1ccccc1	nt	nt	nt	nt	i	i
CC(C)CC(NC(=O)C(COC(C)(C)C)NC(=O)C(Cc1ccc(O)cc1)NC(=O)C(CO)NC(=O)C(Cc1c[nH]c2ccccc12)NC(=O)C(Cc1cnc[nH]1)NC(=O)C1CCC(=O)N1)C(=O)NC(CCCN=C(N)N)C(=O)N1CCCC1C(=O)NNC(N)=O (stereo unspecified)	i	nt	i	nt	i	nt
CCOC(=O)c1cccc(NC(=O)c2cn(-c3cccc(OC)c3)c(=O)c3ccccc23)c1	i	nt	i	nt	i	nt
COc1ccccc1OCC(=O)NCCSCc1ccccc1Cl	i	i	?	i	i	26.7µM
Cc1ccn2c(c1)nc(=S)n2C(=O)c1ccccc1	i	i	i	i	i	21µM
COCOc1ccc(OC)cc1C(=O)/C=C/c1ccc(OC)c(Br)c1	nt	nt	40µM	nt	nt	nt
CC1=NN(c2ccccc2)C(=O)C1=Cc1ccccc1	nt	nt	nt	nt	?	4.7µM
CC(C)NC(=O)Nc1ccc2c(c1)C(=O)N([C@H](C)CO)C[C@H](C)[C@@H](CN(C)S(C)(=O)=O)O2	i	nt	i	nt	i	i
CCc1ccc(CN(C)C(=O)c2cc(COc3c(F)cccc3F)on2)cc1	i	i	i	i	i	19µM
Cc1cc(C)cc(N2C(=O)CC(Sc3nnnn3-c3ccccc3)C2=O)c1 (stereo unspecified)	i	i	i	i	i	?
COc1ccc(N2CC(C(=O)N[C@@H](C)C(=O)NCc3ccccc3OC)CC2=O)cc1 (stereo partly specified)	i	i	i	nt	i	i
CCCCc1ccc(/C=C2\C(=O)c3ccccc3C(O)=C2C(=O)OCC)cc1	?	i	nt	?	nt	nt
COC(=O)C(OC(=O)c1ccccc1)C(C)Br (stereo unspecified)	?	i	i	nt	i	i
O=C1NCCN1CCN1CCC(c2cn(-c3ccc(F)cc3)c3ccc(Cl)cc23)CC1	nt	nt	nt	nt	i	nt
Cc1cc(/C=C2/C(=N)N3C(=NC2=O)SN=C3S(C)(=O)=O)c(C)n1-c1ccc(F)cc1	i	i	i	i	i	?
C=CCSC1=C(C#N)C(c2ccccc2Cl)CC(=O)N1 (stereo unspecified)	i	i	?	i	i	?
Cc1cccc(NC(=O)c2c(NC(=O)c3ccccc3)sc3c2CCCC3)c1	?	nt	79µM	nt	i	nt
COc1cc(/C=C2\SC(=O)N(c3cccc(Cl)c3)C2=O)cc([N+](=O)[O-])c1O	?	i	i	7.94µM	?	?
CCC1CCCCN1C(=O)Cn1c(=O)n(-c2ccc(Cl)c(Cl)c2)c(=O)c2c(C)c(C(=O)N(C)C)sc21 (stereo unspecified)	i	nt	i	nt	i	nt
COc1ccc(-c2noc(CN3CCN(C(=O)c4cccs4)CC3)n2)c(OC)c1OC	i	i	i	nt	i	21.2µM
O=C(COc1ccccc1)NCCSCc1ccccc1Cl	i	i	i	i	i	i
COc1ccc(OC)c(S(=O)(=O)Nc2c(F)cccc2F)c1	i	i	i	i	i	i
O=C(NCc1cccnc1)c1cc(-c2ccco2)on1	i	i	i	22µM	i	i
CCOC(=O)c1nn(-c2ccccc2)c(=O)cc1OCC(=O)Nc1cc(C)ccc1OC	i	i	i	nt	7.9µM	i
N#Cc1c2ccc(O)cc2n2ccccc12	i	i	i	i	11µM	?
SMILES	GCN5L2 inh	Mito fusion yeast	VDR inhibitor	PKM2 act	GLS inhibitor	PLK1 PBD block
Cc1ccccc1N=C1NC(=O)/C(=C/c2cccn2-c2cccc(C(=O)O)c2)S1	i	i	i	i	i	17µM
S=c1[nH]nc(C2CCCCC2)n1/N=C/c1ccccc1Br	i	i	i	nt	i	12µM
CN(C(=O)CSCC(=O)O)C1CCCCC1	i	i	i	i	i	i
COc1ccc(CCNC(=O)C2CCN(C(=O)c3ccc(Br)cc3)CC2)cc1	i	i	?	i	i	27µM
CCN(CC)C(=O)c1sc(NC(=O)c2ccoc2C)c(C(=O)OC)c1C	i	i	?	i	i	21µM
CNc1nc(OCC(F)(F)F)nc(N2CCOCC2)n1	nt	i	i	i	i	6.7µM
O=C(c1cccc(Cl)c1)N(Cc1cccc(F)c1)C1CCS(=O)(=O)C1 (stereo unspecified)	i	nt	i	nt	i	nt
CCN(CC)C(=O)c1sc(NC(=O)c2cc(-c3ccc(C)s3)nc3ccccc23)c(C(=O)OC)c1C	i	i	i	i	i	15µM
CC1(C)CC(=O)C2=C(C1)NC(Nc1nc3ccccc3o1)=NC2c1cccc(O)c1 (stereo unspecified)	nt	nt	i	nt	nt	nt
Cc1cc(C)nc(NS(=O)(=O)c2ccc(NC(=O)Cc3ccccc3)cc2)n1	i	i	i	i	i	?
O=C(c1c[nH]c(C(=O)C(Cl)(Cl)Cl)c1)c1c(F)cccc1F	i	i	?	nt	?	5.32µM
CCOC(=O)C(CN1CCCC1)c1ccccc1 (stereo unspecified)	i	i	i	nt	i	i
Cn1c(CNC(=O)CCNC(=O)c2cccc(Cl)c2)cc(=O)n(C)c1=O	i	i	i	nt	i	i
COc1ccc2c(c1)/C(=C\c1cccc(/C=C3/C(=O)Nc4ccc(OC)cc43)n1)C(=O)N2	nt	nt	?	nt	i	i
O=C1NC(=S)S/C1=C\c1cc(Cl)ccc1Cl	nt	nt	?	nt	i	21µM
CCCCC(=O)NC(c1ccc(N(C)C)cc1)c1ccc2cccnc2c1O (stereo unspecified)	i	i	i	i	i	27µM
Fc1cc2[nH]c(=S)[nH]c2c(Br)c1N1CCSCC1	i	i	i	nt	i	26.7µM
NC(=O)c1cc(S(=O)(=O)NCCCc2ccccc2)cs1	i	i	i	nt	i	27µM
COc1ccc(Cl)cc1Cn1c(C)c(C(=O)NCc2ccc(F)cc2)sc1=O	nt	nt	nt	nt	i	i
